The panel holds about 79,000 compounds, 15% with a hit somewhere; the sample as a whole holds those more often. A number with no mark means an inactive call. Active and inactive are the calls of the source. No stated cut-off is given here; in the data, active means growth inhibition above about 70%; inactive means the rest.
Key:
[1] = NCI Yeast Anticancer Drug Screen. Data for the rad50 strain (AID 155);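 further: 0% = growth of vehicle-only cultures of the same strain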; conditions: S. cerevisiae rad50 strain growth inhibition, stronger effect = higher value
How it was run: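 Cells are treated with compound, grown, and their growth is then scored against vehicle-only cultures of the same repair-deficient yeast strain.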

[2] = NCI Yeast Anticancer Drug Screen. Data for the mec2-1 strain (AID 157); conditions: S. cerevisiae mec2-1 strain, stronger effect = higher value
How it was run: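 mec2-1 yeast strain, carrying an alteration in DNA damage repair or cell cycle control, was exposed to compounds; growth inhibition was measured relative to vehicle-treated controls.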

[3] = NCI Yeast Anticancer Drug Screen. Data for the sgs1 mgt1 strain (AID 161);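 further: 0% = growth of cultures given vehicle only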; conditions: S. cerevisiae sgs1 mgt1 strain, stronger effect = higher value
How it was run: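 This yeast growth screen uses a strain with defined DNA-repair lesions; compound-treated growth is compared with vehicle-treated growth.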

[4] = NCI Yeast Anticancer Drug Screen. Data for the cln2 rad14 strain (AID 165);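 further: 0% = growth equal to vehicle treated cultures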; conditions: S. cerevisiae cln2 rad14 strain, stronger effect = higher value
How it was run: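 Yeast carrying cln2 and rad14 alterations (cell cycle control and DNA damage repair) were exposed to compounds. Growth inhibition was measured against vehicle-treated controls.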

[5] = NCI Yeast Anticancer Drug Screen. Data for the bub3 strain (AID 167); conditions: S. cerevisiae bub3 mutant strain, stronger effect = higher value
How it was run: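 Part of a panel of yeast mutants defective in DNA damage repair or cell cycle regulation. Each strain is grown with compound, and inhibition is calculated relative to solvent-treated cultures.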

[6] = NCI Yeast Anticancer Drug Screen. Data for the mlh1 rad18 strain (AID 175); conditions: S. cerevisiae mlh1 rad18 strain growth inhibition, stronger effect = higher value
How it was run: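 Growth inhibition of the yeast strain was measured after compound exposure and expressed relative to vehicle-treated controls. The strain carries defined defects in DNA damage repair.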

[7] = at 5.0 µM (retest, dose inferred, filed as 0.5)
[8] = at 50.0 µM (retest, dose inferred, filed as 5.0)

SMILES | growth inhibition [1, 7] [%] | growth inhibition [1, 8] | growth inhibition ([1]; at 50.0 µM) | growth inhibition [2, 7] [%] | growth inhibition [2, 8] | growth inhibition ([2]; at 50.0 µM) | growth inhibition [3, 7] [%] | growth inhibition [3, 8] | growth inhibition ([3]; at 50.0 µM) | growth inhibition [4, 7] [%] | growth inhibition [4, 8] | growth inhibition ([4]; at 50.0 µM) | growth inhibition [5, 7] [%] | growth inhibition [5, 8] | growth inhibition ([5]; at 50.0 µM) | growth inhibition [6, 7] [%] | growth inhibition [6, 8] | growth inhibition ([6]; at 50.0 µM)
O=C(c1ccccc1)C1N=NCC1c1ccc([N+](=O)[O-])cc1 (configuration not stated) | 2 | -21% | -3.65% | 11 | 9% | 10.1% | 1 | 47% | 18.2% | 5 | -4% | -4.4% | -5 | 5% | 84.2% (active) | 0 | -4% | 40.6%
CCc1cc(-c2ccco2)c(C#N)c(=S)n1C1OC(COC(C)=O)C(OC(C)=O)C(OC(C)=O)C1OC(C)=O (configuration not stated) | -2 | -6% | 3.05% | -15 | -7% | 8.2% | -1 | 6% | -19.4% | 4 | 22% | 8.6% | 7 | 21% | -0.25% | -14 | 5% | 34.1%
COc1ccc(C(c2cc3c(cc2O)OCO3)N2CCCC2)c(OC)c1 (configuration not stated) | 10 | 96% (active) | 98.5% (active) | 0 | 97% (active) | 98.2% (active) | 0 | 97% (active) | 98.8% (active) | -15 | 76% (active) | 61.2% | 5 | 99% (active) | 97.8% (active) | -3 | 97% (active) | 96% (active)
CC(=O)OC1=CC2=CCC3C(CCC4(C)C(C(C)=O)CCC34)C2(C)CC1 (configuration not stated) | -12 | 0% | -5.65% | -6 | 7% | 10.9% | -6 | 8% | 7.35% | -6 | -13% | 39.8% | -11 | -14% | -1.15% | -4 | -11% | 11.3%
CCCCCCCCN(CCCCCCCC)CC(O)c1ccc2cc3c(nc2c1)CCCC3 (configuration not stated) | -3 | 94% (active) | 98.7% (active) | 13 | 93% (active) | 81.4% (active) | 18 | 96% (active) | 98.8% (active) | -2 | 94% (active) | 97.7% (active) | 10 | 94% (active) | 97.7% (active) | 14 | 96% (active) | 98.3% (active)
Cc1cc(Cl)n2c(nc3ccccc32)c1C#N | 13 | 90% (active) | 98.2% (active) | 23 | 97% (active) | 98.5% (active) | 16 | 94% (active) | 99% (active) | 2 | 89% (active) | 96.8% (active) | 18 | 92% (active) | 98% (active) | 28 | 94% (active) | 98.3% (active)
OCC(CCc1c[nH]c2ccccc12)c1c[nH]c2ccccc12 (configuration not stated) | 27 | 99% (active) | 99.4% (active) | 5 | 99% (active) | 99.3% (active) | 20 | 100% (active) | 62% | 5 | 99% (active) | 99.5% (active) | 21 | 100% (active) | 99.3% (active) | 11 | 98% (active) | 99.3% (active)
CC1=C(C(=O)Nc2ccccc2Cl)C(c2cccc([N+](=O)[O-])c2)C(C(=O)Nc2ccccc2Cl)=C(C)N1 | -12 | 53% | 11.8% | 27 | 67% | 30.2% | -10 | 51% | 20.4% | 11 | 61% | 1.9% | 21 | 80% (active) | 27.9% | 13 | 63% | 13.3%
COc1ccc(/C=C2\CCC/C(=C\c3ccc(OC)cc3)C2=O)cc1 | 26 | -17% | -5.5% | -9 | -17% | -11.3% | 2 | -17% | -2.1% | -21 | -20% | -72.2% | -5 | -5% | 1.05% | -8 | -14% | 9.55%
